In PubChem BioAssay (Tox21):
Results filed as inconclusive are left out. Activity calls are given as the source filed them. Calls come from the whole dose curve; as a rule, active = well fitted curve in the direction sought with a large enough effect in the repeat runs; inconclusive = weak or mixed curves; inactive = no such curve, though single readings can be large; an effect the other way counts as inactive or inconclusive.

Legend:
[1] = qHTS RealTime-Glo MT Cell Viability Assay in HEK293 cells - 16 hour (AID 1224872); note: nearly all actives have a fitted effect of over 50% in size; note: potency is the fitted concentration of half-maximal effect
Summary of the method: (§1)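 Cells + reagent dispensed (600 cells/well, HEK293) → 5 h at 37 C/5% CO2 → 23 nL compound in DMSO pinned → 40 h at 37 C → luminescence read at 0, 8, 16, 24, 32, 40 h.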

[2] = qHTS RealTime-Glo MT Cell Viability Assay in HepG2 cells - 8 hour (AID 1224873); note: nearly all actives have a fitted effect of over 55% in size; note: potency is the fitted concentration of half-maximal effect
Summary of the method: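 HepG2 cells mixed with RealTime-Glo MT reagents (NanoLuc plus cell-permeant prosubstrate) were seeded at 600 cells/well, incubated 5 h at 37 C/5% CO2, then pinned with compounds in DMSO; nonlytic luminescence tracked viability during 40 h treatment.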

[3] = qHTS RealTime-Glo MT Cell Viability Assay in HEK293 cells - 40 hour (AID 1224874); details: RealTime-Glo luminescence; max response: hits give low values; note: potency is the fitted concentration of half-maximal effect; nearly all actives have a fitted effect of over 50% in size
Summary of the method: (§2)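 Luminescence readout at each listed time point; HEK293, 600 cells/well, RealTime-Glo MT reagent added with cells; compounds pinned (23 nL in DMSO) after 5 h at 37 C; continuous culture at 37 C.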

[4] = A CellTox Green Cytotoxicity Assay to monitor cytotoxicity in HEK293 cells - 24 hour (AID 1224875); note: series mostly up to about 77 µM; nearly all actives have a fitted effect of over 45% in size
Summary of the method: (§3)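 Read-out: fluorescence of a cell-impermeant cyanine dye staining DNA of dead cells, proportional to cytotoxicity. HEK293, 600 cells/well with reagent, compound (23 nL DMSO) added after 5 h; reads at 0, 8, 16, 24, 32, 40 h.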

[5] = A CellTox Green Cytotoxicity Assay to monitor cytotoxicity in HepG2 cells - 16 hour (AID 1224876); note: nearly all actives have a fitted effect of over 45% in size
Summary of the method: (§4)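 HepG2, 600 cells/well premixed w/ CellTox Green; 5 h settle, 37 C/5% CO2; pintool cpd add (DMSO); 37 C, 40 h; fluorescence read at 0, 8, 16, 24, 32, 40 h.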

[6] = A CellTox Green Cytotoxicity Assay to monitor cytotoxicity in HepG2 cells - 40 hour (AID 1224879); note: nearly all actives have a fitted effect of over 40% in size; note: potency is the fitted concentration of half-maximal effect
Summary of the method: as §4

[7] = qHTS RealTime-Glo MT Cell Viability Assay in HEK293 cells - 0 hour (AID 1224880); note: top concentration of the series differs between compounds; nearly all actives have a fitted effect of over 45% in size
Summary of the method: as §2

[8] = A CellTox Green Cytotoxicity Assay to monitor cytotoxicity in HEK293 cells - 32 hour (AID 1224881); note: nearly all actives have a fitted effect of over 40% in size; note: potency is the fitted concentration of half-maximal effect
Summary of the method: as §3

[9] = A CellTox Green Cytotoxicity Assay to monitor cytotoxicity in HepG2 cells - 0 hour (AID 1224882); note: nearly all actives have a fitted effect of over 35% in size
Summary of the method: as §4

[10] = A CellTox Green Cytotoxicity Assay to monitor cytotoxicity in HepG2 cells - 32 hour (AID 1224883); note: nearly all actives have a fitted effect of over 50% in size; note: potency is the fitted concentration of half-maximal effect
Summary of the method: as §4

[11] = A CellTox Green Cytotoxicity Assay to monitor cytotoxicity in HEK293 cells - 8 hour (AID 1224884); note: nearly all actives have a fitted effect of over 35% in size
Summary of the method: as §3

[12] = qHTS RealTime-Glo MT Cell Viability Assay in HepG2 cells - 16 hour (AID 1224885); note: nearly all actives have a fitted effect of over 50% in size; note: potency is the fitted concentration of half-maximal effect
Summary of the method: (§5)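 Real-time, nonlytic viability: 600 HepG2 cells/well mixed with NanoLuc enzyme plus prosubstrate; 5 h settle, compound (DMSO) added by pintool; luminescence monitored over 40 h at 37 C.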

[13] = qHTS RealTime-Glo MT Cell Viability Assay in HEK293 cells - 24 hour (AID 1224886); note: nearly all actives have a fitted effect of over 50% in size; note: potency is the fitted concentration of half-maximal effect
Summary of the method: as §1

[14] = A CellTox Green Cytotoxicity Assay to monitor cytotoxicity in HEK293 cells - 16 hour (AID 1224888); note: nearly all actives have a fitted effect of over 35% in size
Summary of the method: as §3

[15] = A CellTox Green Cytotoxicity Assay to monitor cytotoxicity in HepG2 cells - 8 hour (AID 1224890); note: nearly all actives have a fitted effect of over 45% in size
Summary of the method: as §4

[16] = qHTS assay to identify small molecule antagonists of the estrogen receptor alpha (ER-alpha) signaling pathway using the BG1 cell line in the presence of 0.1 nM 17-beta-estradiol - cell viability counter screen (AID 1259241); note: nearly all actives have a fitted effect of over 40% in size
Summary of the method: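 Viability in VM7Luc4E2 cells after 22 hr compound exposure under 0.1 nM 17beta-estradiol stimulation, by CellTiter-Fluor.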

[17] = qHTS RealTime-Glo MT Cell Viability Assay in HepG2 cells - 32 hour (AID 1224877); note: nearly all actives have a fitted effect of over 55% in size; note: potency is the fitted concentration of half-maximal effect
Summary of the method: as §5

[18] = A CellTox Green Cytotoxicity Assay to monitor cytotoxicity in HepG2 cells - 24 hour (AID 1224878); note: nearly all actives have a fitted effect of over 45% in size; note: potency is the fitted concentration of half-maximal effect
Summary of the method: as §4

[19] = qHTS RealTime-Glo MT Cell Viability Assay in HEK293 cells - 8 hour (AID 1224887); note: nearly all actives have a fitted effect of over 50% in size; note: potency is the fitted concentration of half-maximal effect
Summary of the method: as §2

[20] = qHTS RealTime-Glo MT Cell Viability Assay in HepG2 cells - 0 hour (AID 1224889); note: nearly all actives have a fitted effect of over 50% in size
Summary of the method: as §5

Measured: Potency

CC(C)N1C(=O)N(c2ccccc2)CSC1=NC(C)(C)C
active: [1] 19.5 µM | [3] 21.9 µM | [13] 19.5 µM
inactive: [2] | [4] | [5] | [6] | [7] | [8] | [9] | [10] | [11] | [12] | [14] | [15] | [16]

CC[C@H]1C[C@@H]2C[C@H]3c4[nH]c5ccc(OC)cc5c4CCN(C2)[C@@H]13
active: [18] 54 µM | [10] 54 µM
inactive: [1] | [2] | [4] | [5] | [17] | [7] | [8] | [11] | [12] | [19] | [14] | [20] | [15]

O=C(NC(=O)c1c(F)cccc1F)Nc1cc(Cl)c(OC(F)(F)C(F)F)c(Cl)c1
inactive: [1] | [2] | [4] | [5] | [17] | [18] | [6] | [7] | [8] | [9] | [10] | [11] | [12] | [13] | [19] | [14] | [20] | [15] | [16]

ClCc1ccc(Cl)cc1Cl
inactive: [1] | [2] | [5] | [17] | [6] | [7] | [9] | [10] | [12] | [13] | [19] | [20] | [15] | [16]

N#Cc1c(-c2ccc(Cl)cc2)[nH]c(C(F)(F)F)c1Br
active: [1] 6.92 µM | [3] 1.23 µM | [8] 49 µM | [13] 1.1 µM
inactive: [4] | [5] | [7] | [9] | [11] | [14] | [16]

COc1ccc(/C(=C/C(=O)N2CCOCC2)c2ccc(Cl)cc2)cc1OC
inactive: [1] | [2] | [4] | [5] | [18] | [6] | [7] | [8] | [10] | [11] | [12] | [14] | [15] | [16]

S=C(SSC(=S)N1CCCCC1)N1CCCCC1
active: [1] 16.9 µM | [2] 26.8 µM | [17] 0.213 µM | [6] 0.169 µM | [8] 0.107 µM | [10] 0.19 µM | [13] 13.4 µM
inactive: [4] | [7] | [9] | [11] | [14] | [16]

COP(=S)(OC)Oc1cc(Cl)c(Br)cc1Cl
inactive: [1] | [2] | [4] | [5] | [17] | [18] | [6] | [7] | [8] | [9] | [10] | [12] | [13] | [19] | [14] | [15] | [16]

Nc1ccc(Sc2ccc(N)cc2)cc1
active: [10] 4.36 µM
inactive: [1] | [2] | [4] | [17] | [9] | [12] | [13] | [19] | [20] | [16]

CCOP(=S)(OCC)SCCS(=O)(=O)CC
inactive: [1] | [2] | [4] | [5] | [17] | [18] | [6] | [7] | [8] | [9] | [10] | [11] | [12] | [13] | [19] | [15] | [16]

O=[N+]([O-])c1ccc(Oc2ccc(C(F)(F)F)cc2[N+](=O)[O-])cc1
active: [1] 19.5 µM | [3] 17.4 µM | [13] 15.5 µM | [19] 19.5 µM
inactive: [4] | [5] | [17] | [6] | [7] | [8] | [10] | [11] | [14] | [20] | [15] | [16]

ClC(Cl)=C(c1ccc(Cl)cc1)c1ccc(Cl)cc1
inactive: [2] | [4] | [5] | [17] | [18] | [6] | [7] | [9] | [10] | [11] | [12] | [14] | [20] | [15] | [16]
active: [1] 56.3 µM

Oc1ccc(C2(c3ccc(O)cc3)c3ccccc3-c3ccccc32)cc1
active: [1] 49 µM | [2] 49 µM | [18] 61.6 µM | [6] 61.6 µM | [10] 61.6 µM | [12] 49 µM
inactive: [4] | [8] | [9] | [11] | [14] | [20] | [15]

CC(C)(COCC1CO1)COCC1CO1 (stereo not drawn)
inactive: [1] | [2] | [4] | [5] | [17] | [18] | [6] | [8] | [9] | [10] | [11] | [12] | [13] | [19] | [14] | [20] | [15] | [16]

CC(=[OH+])/C=C(/C)[O-].CC(=[OH+])/C=C(\C)[O-].CC(=[OH+])/C=C(\C)[O-].[Al]
inactive: [1] | [2] | [4] | [5] | [17] | [18] | [6] | [7] | [8] | [9] | [10] | [11] | [12] | [13] | [19] | [14] | [15] | [16]
